Tau fluor cs = counter-screen for tau fibril formation inhibitors. tau K18 P301L Alexa594 fluorescence, heparin fibrillization. Potency, µM (titrated, usually from 57.7 µM), for inactives: at the top dose activity change, negative = decrease. 0.93% of 280,000 active. AID 1463; further: nearly all actives have a fitted effect of over 55% in size
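Human K18 P301L tau (15 uM unlabeled plus 0.24 uM Alexa 594-labeled, final) in 100 mM sodium acetate pH 7 was mixed with compound and 20 uM heparin and incubated 6 hr at 37 C.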
Tau fibril ThT = blocks human tau fibril formation measured by thioflavin T. AID 1460. P10636. recombinant tau K18 P301L (four-repeat tau fragment), heparin-induced fibrillization, ThT fluorescence. Potency, µM (doses to about 57.4 µM), inactives show at the highest dose activity, negative = inhibition, most hits filed as inhibitors. 2.1% of 270,000 active; further: nearly all actives have a fitted effect of over 55% in size
Target sequence (P10636 561-689 P618L limits assumed): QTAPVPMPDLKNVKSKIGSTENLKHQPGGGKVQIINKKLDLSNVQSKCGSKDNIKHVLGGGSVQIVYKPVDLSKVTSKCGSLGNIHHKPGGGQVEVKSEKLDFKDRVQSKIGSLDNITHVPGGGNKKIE
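K18 P301L tau (15 uM + 0.24 uM Alexa 594-tagged), heparin 20 uM, NaOAc pH 7, 6 h 37 C; ThT 30 uM, 1 h RT, ex 450/em 510 nm.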
Tau FP inhib = inhibitors of human tau fibril formation; Potency, µM (titrated, usually from 57.7 µM), for inactives: at the highest dose activity, negative = inhibition, most hits filed as inhibitors; AID 1468; K18 P301L tau heparin fibrillization, Alexa594 FP, 6 h; 0.39% of 280,000 active; further: nearly all actives have a fitted effect of over 55% in size
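K18 P301L tau (15 uM unlabeled/0.24 uM Alexa 594-labeled, final) + compound + heparin 20 uM final; 100 mM NaOAc pH 7; 6 hr 37 C; ThT 30 uM final added, 1 hr RT; FP ex 555/em 632 nm.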
RGS12 GoLoco inh = blocks human Gai1 binding to RGS12 GoLoco peptide, red readout. P63096. Gai1:RGS12 GoLoco peptide FP, rhodamine, 10 min. Potency, µM (doses to about 61.6 µM), inactives show at the highest dose activity, negative = inhibition, most hits filed as inhibitors. 0.44% of 230,000 active; active means well fitted inhibition curve with a large enough effect, not every such curve was filed as active; inactive means no such curve, though single readings can be large or run the other way; further: nearly all actives have a fitted effect of over 30% in size
Target sequence (P63096 whole entry, looked up): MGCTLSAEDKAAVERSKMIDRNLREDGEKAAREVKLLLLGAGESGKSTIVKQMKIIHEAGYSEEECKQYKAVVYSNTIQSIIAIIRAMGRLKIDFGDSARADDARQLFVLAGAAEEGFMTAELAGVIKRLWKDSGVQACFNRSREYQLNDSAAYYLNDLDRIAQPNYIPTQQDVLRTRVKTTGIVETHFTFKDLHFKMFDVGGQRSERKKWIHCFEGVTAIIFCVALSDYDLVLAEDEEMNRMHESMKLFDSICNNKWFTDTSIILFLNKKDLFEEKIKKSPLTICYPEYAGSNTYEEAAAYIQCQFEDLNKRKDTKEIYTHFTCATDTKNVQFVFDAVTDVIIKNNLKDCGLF
TRb-SRC2 inh = TRbeta-SRC2 interaction inhibition; P10828; Potency, µM (doses to about 106 µM), for inactives: top-dose activity change, negative = inhibition, usual class: inhibitors; 0.065% of 280,000 active; TRbeta-SRC2 peptide binding, fluorescence polarization; receptor liganded with 1 µM T3;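 further: plate controls were bound peptide for no effect and peptide without receptor for full effect; nearly all actives have a fitted effect of over 50% in size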
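Decrease in fluorescence polarization of 20 nM Texas Red SRC2 coactivator peptide flagged inhibition of its binding to 0.6 uM TRb LBD; 1 uM T3 included, incubation 5 hr, ex 555/em 632 nm.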
TexasRed fluor = counter-screen for TRb-SRC2 inhibitors: fluorescence interference | TRb/SRC2 Texas Red total fluorescence interference | Potency, µM (titrated, usually from 106 µM), without a hit: at the top dose fluorescence change, negative = quenching | 0.29% of 280,000 active | AID 1479; active means well fitted curve in either direction with a large enough effect; inconclusive means small, poorly fitted or top-dose-only effect
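Flags fluorescent or light-absorbing compounds by total fluorescence, S + 2P, at 555 nm excitation and 632 nm emission. Mixture: 20 nM Texas Red SRC2 peptide, 0.6 uM human TRb LBD, 1 uM T3, 5% DMSO; compound exposure 5 h at ambient temperature.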
* hit, by the source's call; [ ] = remark or other dose. The list is not random: actives were taken first. Their share in the collection is about 3.2%. Unless noted, the call rests on the fitted dose curve; in most records, active means well fitted curve in the direction sought with a large enough effect; inconclusive means small, poorly fitted or top-dose-only effect, or another doubt; inactive means no such curve, though single readings can be large; an effect the other way counts as inactive or inconclusive. Unless noted, on the % scale 0 is the no-effect control and ±100 the full control effect; potency means the concentration at half of the fitted maximal effect.

`Cc1c(N2C(=O)c3ccccc3C2=O)c(=O)n(-c2ccccc2)n1C` gave Tau fluor cs 6.5%, Tau fibril ThT 12.9%, Tau FP inhib 8.9%, RGS12 GoLoco inh 9.4%, TRb-SRC2 inh -2.6% and TexasRed fluor -1.5%.
COc1ccc(NS(=O)(=O)c2cccc(C(=O)N/N=C/c3cn(-c4ccccc4)nc3-c3ccccc3)c2)cc1 was read as Tau fluor cs -22.3%, Tau fibril ThT 1.3%, Tau FP inhib inconclusive, RGS12 GoLoco inh 8.3%, TRb-SRC2 inh 10.1% and TexasRed fluor -1.8%.
For COc1cc(NC(=O)Nc2ccc3c(c2)OCO3)cc(OC)c1OC the results were Tau fluor cs -17.5%, Tau fibril ThT -5.0%, Tau FP inhib 4.0%, RGS12 GoLoco inh 3.4%, TRb-SRC2 inh 0.8% and TexasRed fluor -2.8%.
Screening Cc1nnc(C)n1/N=C/c1cc(Br)cc(Br)c1O returned Tau fluor cs -11.5%, Tau fibril ThT 11.2µM*, Tau FP inhib -11.6%, RGS12 GoLoco inh -4.8%, TRb-SRC2 inh 3.8% and TexasRed fluor -7.5%.
For O=c1oc(-c2cccs2)nc2ccccc12 the results were Tau fluor cs 5.0%, Tau fibril ThT -4.0%, Tau FP inhib 5.4%, RGS12 GoLoco inh 2.2%, TRb-SRC2 inh 4.6% and TexasRed fluor -1.9%.
Cc1oc2ncn(C)c(=O)c2c1C(=O)N(Cc1ccccc1)C(C)C was read as Tau fluor cs 1.0%, Tau fibril ThT 2.4%, Tau FP inhib -3.4%, TRb-SRC2 inh 0.3% and TexasRed fluor 3.2%.
Screening COc1cc(/C=C2\SC(=O)N(CC(=O)Nc3cccc(C)c3)C2=O)cc([N+](=O)[O-])c1O returned Tau fluor cs inconclusive, Tau fibril ThT 12.6µM*, Tau FP inhib -2.1%, RGS12 GoLoco inh 4.1%, TRb-SRC2 inh 1.7% and TexasRed fluor -12.1%.
For CCOC(=O)c1cccc(NC(=O)N2CC=C(c3c[nH]c4ccccc34)CC2)c1 the results were Tau fluor cs 12.6µM*[quencher], Tau fibril ThT inconclusive, Tau FP inhib -6.4%, TRb-SRC2 inh -1.7% and TexasRed fluor -0.4%.
Screening CC(C)c1ccc2cc(C(C)C)ccc2c1 returned TRb-SRC2 inh -2.1%[201 µM] and TexasRed fluor 3.3%[201 µM].
`COc1cccc(/C=N/N2C(=O)CSC2=S)c1O` gave Tau fluor cs inconclusive, Tau fibril ThT 15.8µM*, Tau FP inhib inconclusive, RGS12 GoLoco inh 158.5%, TRb-SRC2 inh -2.9% and TexasRed fluor 0.0%.
For Cc1cc(N=Cc2c(O)ccc3ccccc23)no1 the results were Tau fluor cs inconclusive, Tau fibril ThT 22.4µM*, Tau FP inhib inconclusive, TRb-SRC2 inh 50.1µM* and TexasRed fluor inconclusive.
`CCCCC[C@H](O)/C=C/C=C\C/C=C\C/C=C\CCCC(=O)O` gave Tau fluor cs 2.3%, Tau fibril ThT -2.5%, Tau FP inhib 4.0%, RGS12 GoLoco inh 1.0%, TRb-SRC2 inh 5.8% and TexasRed fluor -2.0%.
